Screening results (PubChem)
Rows were chosen to be rich in hits. Some 2.4% of all compounds tested hit in one or more screens of this group.
D2 ag-1: agonists of human D2 dopamine receptor | activation, % at 2 µM | HEK293 T-REx D2 cells, calcium flux agonist mode | AID 485358 | P14416 | 340,000 tested, 0.53% active;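 active = activation over 3 SD above normal in the single-dose calcium agonist read, cut at about 30% in these data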
Target sequence (P14416 whole entry, looked up): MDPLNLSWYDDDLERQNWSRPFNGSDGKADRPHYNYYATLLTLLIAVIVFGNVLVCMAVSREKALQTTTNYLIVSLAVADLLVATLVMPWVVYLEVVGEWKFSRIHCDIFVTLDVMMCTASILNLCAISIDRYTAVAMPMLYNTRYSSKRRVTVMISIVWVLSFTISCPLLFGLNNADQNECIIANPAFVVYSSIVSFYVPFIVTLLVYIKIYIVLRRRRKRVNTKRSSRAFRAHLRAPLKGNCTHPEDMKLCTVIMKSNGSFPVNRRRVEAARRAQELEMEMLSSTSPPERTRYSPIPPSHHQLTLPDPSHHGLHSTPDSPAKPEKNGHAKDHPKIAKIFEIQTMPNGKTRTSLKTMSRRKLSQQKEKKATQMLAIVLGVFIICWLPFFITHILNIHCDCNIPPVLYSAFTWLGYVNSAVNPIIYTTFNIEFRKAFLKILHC
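HEK293 Trex D2 cells, tetracycline-induced, o/n 30 C 5% CO2; no-wash Ca dye, RT 30–90 min; 10-cycle baseline, 23 nl cpd added, kinetic Ca read 180 s; agonist hits = positive Ca response.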
D2 PAM-1: potentiates the human D2 dopamine receptor allosterically; potentiation, % (test concentration not listed); AID 624464; DiscoveRx D2 beta-arrestin cells, luminescence, 90 min; 100% = 57 uM dopamine signal; 360,000 tested, 0.23% active; in the data active = potentiation above about 50%
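PathHunter beta-arrestin assay in DiscoveRx D2 cells. Compounds were added with an EC20 of dopamine (50 nM final) for 90 min at 37 deg C. Luminescence was read 1 h after detection reagent, with 57 uM dopamine as the EC100 control.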
D2 PAM-2: D2 dopamine receptor (human) potentiation | P14416 | HEK293 T-REx D2, calcium flux, EC20 dopamine potentiation | potentiation, % at 10 µM | 340,000 tested, 0.34% active | AID 485347;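 active = potentiation over 3 SD above the plate norm, cut at about 30% in these data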
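Using a no-wash calcium dye in inducible, force-coupled HEK293 Trex cells expressing D2, we tracked fluorescence each second for 180 s after compound, then for 180 s after EC20 dopamine to detect augmented signalling.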
D2 ag-2: agonists of human D2 dopamine receptor (beta-arrestin). P14416. DiscoveRx PathHunter D2 beta-arrestin, luminescence, 90 min; 100% = 57 uM dopamine signal. activation, % (concentration not given with the values). 360,000 tested, 0.084% active. AID 624465; in the data active = activation above about 40%
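DiscoveRx PathHunter D2 beta-arrestin cells (2,100/well) attached overnight, then compound-stimulated 90 min at 37 C in HBSS/10 mM HEPES/0.1% Tween-20 buffer; beta-galactosidase complementation read by luminescence after 1 h at ambient temperature. Dopamine 57 uM final (EC100) as control.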
D2 antagonist: antagonizes the human D2 dopamine receptor. P14416. AID 485344. 340,000 tested, 2% active. HEK293 TREx D2 cells, calcium flux, dopamine EC80. inhibition, % at 10 µM; in the data active = inhibition above about 30%; inactive = below that, where a call was filed
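Antagonism is scored as inhibition of an EC80 dopamine-evoked calcium signal in a force-coupled, tetracycline-inducible HEK293 T-REx D2 line, with compound present 180 s before agonist.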
Numbers stand for hits.

Screening O=C(CCS(=O)(=O)c1cc2c(cc1Cl)NC(=O)CO2)NCCc1ccccc1 returned D2 ag-1 inactive, D2 PAM-1 inactive, D2 PAM-2 inactive, D2 ag-2 inactive and D2 antagonist inactive.
Screening O=C(Nc1cccc(C(F)(F)F)c1)c1cc2ncc(Br)cn2n1 returned D2 ag-1 inactive, D2 PAM-1 inactive, D2 PAM-2 inactive, D2 ag-2 inactive and D2 antagonist 53.
Screening Cc1ccccc1NC(=O)CSC1=Nc2ccccc2C2=NC(CCC(=O)NCc3ccccc3)C(=O)N12 (configuration not stated) returned D2 ag-1 inactive and D2 PAM-2 inactive.
`c1ccc(N=C(c2cccs2)N2CCOCC2)cc1` gave D2 ag-1 inactive, D2 PAM-1 inactive, D2 PAM-2 inactive, D2 ag-2 inactive and D2 antagonist 31.8.
Screening Nc1cc(C(F)(F)F)ccc1-n1cccc1 returned D2 ag-1 inactive, D2 PAM-1 inactive, D2 PAM-2 inactive, D2 ag-2 inactive and D2 antagonist 39.
Screening O=C(NCc1ccco1)c1cc([N+](=O)[O-])cc([N+](=O)[O-])c1 returned D2 ag-1 inactive, D2 PAM-1 83, D2 PAM-2 inactive, D2 ag-2 inactive and D2 antagonist inactive.
Cc1noc(/C=C/NCc2cccnc2)c1S(=O)(=O)N(C)CC(=O)N1CCc2ccccc21 was read as D2 ag-1 inactive, D2 PAM-1 inactive, D2 PAM-2 inactive, D2 ag-2 inactive and D2 antagonist 57.2.
`Cc1ccc(-n2ncc3c(SCC(=O)NNC(=O)c4ccco4)ncnc32)cc1` gave D2 ag-1 inactive, D2 PAM-1 inactive, D2 PAM-2 32.4, D2 ag-2 inactive and D2 antagonist inactive.
`Cc1cc(Oc2ccc(=O)n(C)n2)nc(SCCOc2ccccc2)n1` gave D2 ag-1 inactive, D2 PAM-1 inactive, D2 PAM-2 inactive, D2 ag-2 inactive and D2 antagonist inactive.
`CN1CCN(C(c2cccc(Cl)c2)c2ccccc2Cl)CC1` (configuration not stated) gave D2 ag-1 inactive, D2 PAM-1 inactive, D2 PAM-2 inactive, D2 ag-2 inactive and D2 antagonist 82.6.
COc1ccccc1C(=O)NCC(=O)N/N=C(\C)Cc1ccccc1 was read as D2 ag-1 inactive, D2 PAM-1 inactive, D2 PAM-2 inactive, D2 ag-2 inactive and D2 antagonist 30.
`O=C(Nc1ccc(F)cc1)N1CCn2c(nc3ccccc32)C1` gave D2 ag-1 inactive, D2 PAM-1 inactive, D2 PAM-2 inactive, D2 ag-2 inactive and D2 antagonist 33.
CN1CCN(CCOC2Cc3ccccc3Sc3ccc(Cl)cc32)CC1 (configuration not stated) was read as D2 ag-1 inactive, D2 PAM-1 inactive, D2 PAM-2 inactive, D2 ag-2 inactive and D2 antagonist 87.9.
Screening COc1cc(OC)cc(C(=O)NC(C(=O)Nc2ccc(N3CCOCC3)cc2)C(C)C)c1 (configuration not stated) returned D2 ag-1 inactive, D2 PAM-1 inactive, D2 PAM-2 inactive, D2 ag-2 inactive and D2 antagonist inactive.
For CCCCOc1ccc(C2=NC(c3ccncc3)=Nc3ccc(OCC)cc3N2)cc1 the results were D2 ag-1 inactive and D2 PAM-2 inactive.
`CCS(=O)(=O)N1Cc2ccccc2CC1C(=O)N(C)CC(=O)Nc1cccc(F)c1` (configuration not stated) gave D2 ag-1 inactive, D2 PAM-1 inactive, D2 PAM-2 inactive, D2 ag-2 inactive and D2 antagonist 41.
Screening COc1cccc(OC)c1C(=O)Nc1cccc(-c2nc3cc(C)cc(C)c3o2)c1 returned D2 ag-1 inactive and D2 PAM-2 inactive.
COc1ccc(NC(=O)COC(C)=O)cc1Cl was read as D2 ag-1 inactive, D2 PAM-1 inactive, D2 PAM-2 inactive, D2 ag-2 inactive and D2 antagonist inactive.
COc1ccc(OC)c(NC(=O)COCc2cc(-c3ccco3)on2)c1 was read as D2 ag-1 inactive and D2 PAM-2 inactive.
For Cc1ccc(S(=O)(=O)CC(=O)Nc2ncc([N+](=O)[O-])s2)cc1 the results were D2 ag-1 inactive, D2 PAM-1 inactive, D2 PAM-2 inactive, D2 ag-2 inactive and D2 antagonist inactive.
Screening O=C(NCCN1CCOCC1)c1cc2sccc2n1Cc1ccc(F)cc1 returned D2 ag-1 inactive, D2 PAM-1 inactive, D2 PAM-2 inactive, D2 ag-2 inactive and D2 antagonist 38.
Screening Cc1cc2oc(=O)cc(CN3CCN(S(=O)(=O)c4ccc5c(c4)OCCO5)CC3)c2cc1C returned D2 ag-1 inactive, D2 PAM-1 inactive, D2 PAM-2 inactive, D2 ag-2 inactive and D2 antagonist inactive.
Screening Nc1[nH]nc2ncc3cc4ccccc4nc3c12 returned D2 ag-1 inactive, D2 PAM-1 inactive, D2 PAM-2 inactive, D2 ag-2 inactive and D2 antagonist 59.5.
`COC(=O)[C@@]1(Cc2ccc(OC)cc2)[C@@H]2C(=CC(=O)[C@H]2CC(=O)C(=O)N(C)C)CN1C(=O)c1ccccc1` gave D2 ag-1 inactive, D2 PAM-1 inactive, D2 PAM-2 inactive, D2 ag-2 inactive and D2 antagonist inactive.
Screening Cc1ccc(Cl)cc1NS(=O)(=O)c1cc2c3c(c1)CC(=O)N3CCC2 returned D2 ag-1 inactive and D2 PAM-2 inactive.
`CCN(c1ccccc1)S(=O)(=O)c1cc(C(=O)OC2CCOC2=O)ccc1C` (configuration not stated) gave D2 ag-1 inactive, D2 PAM-1 inactive, D2 PAM-2 31.0, D2 ag-2 inactive and D2 antagonist inactive.
COc1ccc(S(=O)(=O)Nc2cccc(-c3ccc(N4CCC(C)CC4)nn3)c2)cc1OC was read as D2 ag-1 inactive and D2 PAM-2 inactive.
`CCOc1ccc(S(=O)(=O)c2cn(C)c3ccccc3c2=O)cc1` gave D2 ag-1 inactive and D2 PAM-2 inactive.
For COc1ccc2nc(SCc3cccnc3)c(C#N)cc2c1 the results were D2 ag-1 inactive, D2 PAM-1 inactive, D2 PAM-2 inactive, D2 ag-2 inactive and D2 antagonist inactive.
`CCOc1ccc(NC(=O)CN(C)Cc2cc(=O)n3c(-c4ccccc4)csc3n2)cc1OCC` gave D2 ag-1 inactive, D2 PAM-1 inactive, D2 PAM-2 inactive, D2 ag-2 inactive and D2 antagonist 40.6.
Cc1cc(C)c2c(n1)nn1c(NCCCn3ccnc3)cc(C)nc21 was read as D2 ag-1 inactive, D2 PAM-2 33.8 and D2 antagonist inactive.
Screening Cc1nc2ccc(S(=O)(=O)N(CC(=O)Nc3ccc(F)cc3F)Cc3ccccc3)cc2s1 returned D2 ag-1 inactive and D2 PAM-2 inactive.
Cc1ccc(Cn2c(CNC(=O)CCc3ccccc3)nc3cccnc32)cc1 was read as D2 ag-1 inactive and D2 PAM-2 inactive.
